Experimental data as given in PubChem BioAssay (Tox21).
Inconclusive results are not listed. Where a call stands in place of a potency, no number is given. Calls of active or inactive are those of the source. The call rests on the fitted dose curve; in most records, active means well fitted curve in the direction sought with a large enough effect in the repeat runs; inconclusive means weak or mixed curves; inactive means no such curve, though single readings can be large; an effect the other way counts as inactive or inconclusive.

Columns and labels:
[1] = target: Cytochrome P450 2D6 (Homo sapiens) (UniProt P10635); test: Cytochrome P450 Family 2 Subfamily D Member 6 (CYP2D6) small molecule antagonists: luciferase reporter qHTS assay (AID 1671196); settings: P450-Glo CYP2D6 enzyme assay, luciferin luminescence, 1 h; series mostly up to 115 µM; further: nearly all actives have a fitted effect of over 50% in size
Cytochrome P450 2D6 (Homo sapiens), sequence (P10635 whole entry, looked up): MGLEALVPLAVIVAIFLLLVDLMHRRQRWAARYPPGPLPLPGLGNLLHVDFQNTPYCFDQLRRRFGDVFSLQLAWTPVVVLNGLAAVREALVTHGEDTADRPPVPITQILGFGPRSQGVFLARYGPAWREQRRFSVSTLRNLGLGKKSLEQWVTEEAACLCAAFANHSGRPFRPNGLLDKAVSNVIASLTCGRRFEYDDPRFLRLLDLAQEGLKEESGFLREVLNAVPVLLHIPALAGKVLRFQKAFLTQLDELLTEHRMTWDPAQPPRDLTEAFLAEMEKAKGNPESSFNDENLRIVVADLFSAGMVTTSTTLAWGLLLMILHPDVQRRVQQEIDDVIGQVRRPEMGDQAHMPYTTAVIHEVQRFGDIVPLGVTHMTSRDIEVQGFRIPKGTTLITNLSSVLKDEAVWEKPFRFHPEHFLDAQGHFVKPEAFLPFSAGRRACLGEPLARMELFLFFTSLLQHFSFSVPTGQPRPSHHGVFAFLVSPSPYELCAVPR
Method in brief: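 Enzyme and proluciferin substrate were first combined with test chemical for 10 min at room temperature. Adding NADPH regeneration solution started a 1 h reaction, stopped with luciferin detection reagent and read by luminescence 20 min later.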

[2] = target: Cytochrome P450 1A2 (Homo sapiens) (UniProt P05177); test: Cytochrome P450 Family 1 Subfamily A Member 2 (CYP1A2) small molecule antagonists: luciferase reporter qHTS assay (AID 1671199); settings: P450-Glo CYP1A2 enzyme, luciferin luminescence, 1 h; series mostly up to 53 µM; further: nearly all actives have a fitted effect of over 50% in size; further: potency means the concentration at half of the fitted maximal effect
Cytochrome P450 1A2 (Homo sapiens), sequence (P05177 whole entry, looked up): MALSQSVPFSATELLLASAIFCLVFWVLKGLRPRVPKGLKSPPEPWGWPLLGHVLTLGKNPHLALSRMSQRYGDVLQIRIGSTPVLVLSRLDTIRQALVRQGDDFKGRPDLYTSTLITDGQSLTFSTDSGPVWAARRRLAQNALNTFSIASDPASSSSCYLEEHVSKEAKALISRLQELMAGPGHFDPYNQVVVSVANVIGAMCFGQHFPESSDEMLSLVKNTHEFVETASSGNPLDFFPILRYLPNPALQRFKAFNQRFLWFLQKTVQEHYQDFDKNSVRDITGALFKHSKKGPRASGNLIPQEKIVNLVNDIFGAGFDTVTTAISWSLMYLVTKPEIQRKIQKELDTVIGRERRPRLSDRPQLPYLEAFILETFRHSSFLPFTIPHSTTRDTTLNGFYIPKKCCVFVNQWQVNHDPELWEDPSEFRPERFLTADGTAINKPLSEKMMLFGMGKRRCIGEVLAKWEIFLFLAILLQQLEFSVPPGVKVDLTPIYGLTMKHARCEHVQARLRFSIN
Method in brief: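 Compounds were incubated with CYP1A2 and a luminogenic proluciferin substrate for 10 min at room temperature before the reaction was started with NADPH regeneration solution. After 1 h, detection reagent was added and light output, proportional to CYP activity, was recorded.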

[3] = target: Voltage-gated inwardly rectifying potassium channel KCNH2 (Homo sapiens) (UniProt Q12809); test: Human Ether-a-go-go-Related Gene (hERG) channel small molecule antagonists: fluorescence cell-based qHTS assay (AID 1671200); settings: hERG-U2OS cells, FluxOR thallium flux fluorescence; series mostly up to 76.8 µM;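 further: hERG-expressing U2OS cells given a thallium stimulus after FluxOR II dye loading; nearly all actives have a fitted effect of over 50% in size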
Voltage-gated inwardly rectifying potassium channel KCNH2 (Homo sapiens), sequence (Q12809 whole entry, looked up): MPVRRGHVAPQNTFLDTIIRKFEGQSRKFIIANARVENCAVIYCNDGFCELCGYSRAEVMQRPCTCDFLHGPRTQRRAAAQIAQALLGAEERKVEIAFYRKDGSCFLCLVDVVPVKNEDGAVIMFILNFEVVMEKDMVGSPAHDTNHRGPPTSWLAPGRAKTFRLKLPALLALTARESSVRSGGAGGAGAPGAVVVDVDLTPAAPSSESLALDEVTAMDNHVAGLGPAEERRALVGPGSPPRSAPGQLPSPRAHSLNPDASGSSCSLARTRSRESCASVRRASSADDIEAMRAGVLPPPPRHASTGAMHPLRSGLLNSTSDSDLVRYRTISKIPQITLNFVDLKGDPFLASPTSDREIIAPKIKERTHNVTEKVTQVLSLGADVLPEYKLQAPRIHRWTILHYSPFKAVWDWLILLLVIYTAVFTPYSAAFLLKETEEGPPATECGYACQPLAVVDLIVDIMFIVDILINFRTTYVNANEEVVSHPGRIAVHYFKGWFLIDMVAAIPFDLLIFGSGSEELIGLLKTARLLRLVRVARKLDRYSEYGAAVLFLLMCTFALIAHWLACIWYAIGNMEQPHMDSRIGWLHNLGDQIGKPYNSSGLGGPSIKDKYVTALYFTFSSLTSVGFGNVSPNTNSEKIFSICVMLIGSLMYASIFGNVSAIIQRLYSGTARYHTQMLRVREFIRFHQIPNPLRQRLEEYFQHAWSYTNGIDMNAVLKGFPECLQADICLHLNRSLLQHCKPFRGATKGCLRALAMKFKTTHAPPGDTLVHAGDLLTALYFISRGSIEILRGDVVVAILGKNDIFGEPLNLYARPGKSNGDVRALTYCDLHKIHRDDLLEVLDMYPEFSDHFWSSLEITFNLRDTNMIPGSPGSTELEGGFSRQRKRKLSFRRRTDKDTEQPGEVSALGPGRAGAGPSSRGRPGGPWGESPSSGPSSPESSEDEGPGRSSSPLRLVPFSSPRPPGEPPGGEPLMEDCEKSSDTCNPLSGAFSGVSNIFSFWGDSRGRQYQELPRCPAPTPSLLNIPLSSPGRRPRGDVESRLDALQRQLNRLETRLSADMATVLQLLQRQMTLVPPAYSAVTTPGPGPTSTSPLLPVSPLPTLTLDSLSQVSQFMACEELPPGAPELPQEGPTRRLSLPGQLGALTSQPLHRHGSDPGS
Method in brief: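 hERG-U2OS cells plated overnight at 37 C, loaded with FluxOR II dye 1 h at RT in dark; after 10 min, thallium stimulus added. Fluorescence (480/540 nm) read kinetically for 2 min at 1 s intervals.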

[4] = target: Cytochrome P450 3A4 (Homo sapiens) (UniProt P08684); test: Cytochrome P450 Family 3 Subfamily A Member 4 (CYP3A4) small molecule antagonists: luciferase reporter qHTS assay (AID 1671201); settings: P450-Glo CYP3A4 enzyme, luciferin luminescence, 1 h; series mostly up to 115 µM; further: nearly all actives have a fitted effect of over 50% in size
Cytochrome P450 3A4 (Homo sapiens), sequence (P08684 whole entry, looked up): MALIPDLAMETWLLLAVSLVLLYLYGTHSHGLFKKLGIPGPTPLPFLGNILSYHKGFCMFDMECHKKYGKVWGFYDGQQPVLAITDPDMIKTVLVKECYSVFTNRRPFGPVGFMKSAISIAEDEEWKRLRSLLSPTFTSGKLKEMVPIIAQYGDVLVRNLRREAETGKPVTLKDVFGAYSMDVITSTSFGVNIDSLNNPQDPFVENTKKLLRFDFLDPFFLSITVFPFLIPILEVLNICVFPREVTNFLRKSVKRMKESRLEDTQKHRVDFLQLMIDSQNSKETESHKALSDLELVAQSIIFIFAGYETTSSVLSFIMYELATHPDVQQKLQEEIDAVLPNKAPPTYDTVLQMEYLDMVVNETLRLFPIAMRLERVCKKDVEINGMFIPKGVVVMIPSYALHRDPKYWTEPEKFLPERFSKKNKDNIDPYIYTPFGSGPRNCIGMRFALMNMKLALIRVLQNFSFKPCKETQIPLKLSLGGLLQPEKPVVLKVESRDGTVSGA
Method in brief: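 P450-Glo CYP3A4 luminescent assay: compounds preincubated 10 min at room temperature with enzyme and proluciferin substrate, NADPH regeneration added, 1 h room-temperature reaction, stopped with luciferin detection reagent; luminescence read after 20 min. Ketoconazole positive control.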

[5] = target: Cytochrome P450 2C19 (Homo sapiens) (UniProt P33261); test: Cytochrome P450 Family 2 Subfamily C Member 19 (CYP2C19) small molecule antagonists: luciferase reporter qHTS assay (AID 1671197); settings: P450-Glo CYP2C19 enzyme, luciferin luminescence, 1 h; series mostly up to 52.9 µM; further: nearly all actives have a fitted effect of over 65% in size; further: potency means the concentration at half of the fitted maximal effect
Cytochrome P450 2C19 (Homo sapiens), sequence (P33261 whole entry, looked up): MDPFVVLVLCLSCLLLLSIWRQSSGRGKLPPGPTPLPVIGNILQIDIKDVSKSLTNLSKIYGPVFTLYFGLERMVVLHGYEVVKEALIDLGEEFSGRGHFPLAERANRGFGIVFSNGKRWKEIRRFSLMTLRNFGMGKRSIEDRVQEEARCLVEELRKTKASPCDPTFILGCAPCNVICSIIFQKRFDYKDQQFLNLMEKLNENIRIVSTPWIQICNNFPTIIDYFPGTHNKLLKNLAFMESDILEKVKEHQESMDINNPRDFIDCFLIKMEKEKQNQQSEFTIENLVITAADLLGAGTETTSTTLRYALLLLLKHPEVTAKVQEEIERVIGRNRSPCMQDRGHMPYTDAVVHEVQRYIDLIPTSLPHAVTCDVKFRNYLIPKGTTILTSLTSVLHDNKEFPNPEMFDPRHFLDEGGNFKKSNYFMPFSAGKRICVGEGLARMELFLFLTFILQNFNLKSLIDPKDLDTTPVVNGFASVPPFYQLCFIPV
Method in brief: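 Relative luminescence units recorded 20 min after the detection reagent stopped a 1 h, 37C CYP2C19 reaction on proluciferin substrate, which was started by NADPH regeneration following 10 min room-temperature compound preincubation; ketoconazole positive control.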

[6] = target: Cytochrome P450 2C9 (Homo sapiens) (UniProt P11712); test: Cytochrome P450 Family 2 Subfamily C Member 9 (CYP2C9) small molecule antagonists: luciferase reporter qHTS assay (AID 1671198); settings: P450-Glo CYP2C9 enzyme assay, luciferin luminescence; series mostly up to 115 µM; further: nearly all actives have a fitted effect of over 50% in size
Cytochrome P450 2C9 (Homo sapiens), sequence (P11712 whole entry, looked up): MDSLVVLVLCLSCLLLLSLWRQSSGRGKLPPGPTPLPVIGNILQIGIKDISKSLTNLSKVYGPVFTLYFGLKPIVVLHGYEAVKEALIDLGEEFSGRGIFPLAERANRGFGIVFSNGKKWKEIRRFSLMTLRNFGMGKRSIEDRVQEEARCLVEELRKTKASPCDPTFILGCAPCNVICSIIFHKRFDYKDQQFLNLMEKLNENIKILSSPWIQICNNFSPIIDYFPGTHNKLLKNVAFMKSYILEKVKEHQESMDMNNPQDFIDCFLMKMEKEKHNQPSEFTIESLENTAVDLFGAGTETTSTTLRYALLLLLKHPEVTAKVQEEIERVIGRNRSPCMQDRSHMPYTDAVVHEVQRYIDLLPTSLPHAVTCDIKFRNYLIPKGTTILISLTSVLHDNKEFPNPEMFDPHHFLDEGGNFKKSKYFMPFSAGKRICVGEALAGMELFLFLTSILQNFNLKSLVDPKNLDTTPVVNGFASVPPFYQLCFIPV
Method in brief: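 P450-Glo proluciferin substrate with CYP2C9 enzyme; 10 min RT preincubation, then NADPH regeneration 1 h at 37C; luciferin detection reagent 20 min RT, luminescence in relative luminescence units.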

Compound	Potency [1]	Potency [2]	Potency [3]	Potency [4]	Potency [5]	Potency [6]
O=C(O)CCc1nc(-c2ccccc2)c(-c2ccccc2)o1	inactive	inactive	inactive	inactive		
CC(C)C[C@H](NC(=O)[C@H](CCc1ccccc1)NC(=O)CN1CCOCC1)C(=O)N[C@@H](Cc1ccccc1)C(=O)N[C@@H](CC(C)C)C(=O)[C@@]1(C)CO1	inactive	inactive	inactive			
CNC(=O)c1cnn(-c2nc(N)c3ncn([C@@H]4O[C@H](CO)[C@@H](O)[C@H]4O)c3n2)c1		inactive	inactive	inactive	inactive	inactive
CC(=O)c1ccc([N+](=O)[O-])cc1		40 µM (active)	inactive	inactive	63.4 µM (active)	inactive
CCOC(=O)c1ccc(I)cc1	inactive	10.1 µM (active)	inactive	inactive		
C=Cc1ccc(S(=O)(=O)O)cc1	inactive	71 µM (active)	inactive	inactive		
